Source: the supplement of paper PMC7801607

Key:
CHO = test: % viability of CHO cells (MTT); higher = less toxic; details: 48 h
Outline: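 For 48 h, attached CHO cells (10^6 cells/well, 200 µL, seeded the night before) were kept in fresh medium carrying compound at 2 or 20 µM. A colorimetric tetrazolium (MTT) assay then gave survival as percent viability versus untreated cells.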

HepG2-A16-CD81 = test: % inhibition of HepG2 viability (CellTiter-Glo); higher = more toxic; details: 5 µM;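 note: HepG2-A16-CD81 hepatoma cells plated as in the liver-stage assay but without sporozoites, with DMSO wells as negative and 25 µM puromycin as positive control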
[1] = system: Plasmodium falciparum NF54 stage IV/V gametocytes; test: % inhibition of gametocyte viability (PrestoBlue); higher = more inhibition; details: 48 h
Outline: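 Stage IV/V NF54 gametocytes at 2% gametocytaemia and 5% haematocrit (100 µL/well) were treated with compound at 1 or 5 µM and incubated for 48 h at 37 °C under stationary, hypoxic conditions. PrestoBlue (10 µL) was then added for 2 h, and fluorescence at 612 nm was read on 70 µL of transferred supernatant. Percent inhibition of gametocyte viability was normalised to vehicle and kill controls within one run.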

[2] = system: Plasmodium falciparum NF54 asexual blood stage; test: % inhibition of asexual blood stage proliferation (pLDH); higher = more inhibition; details: 72 h
Outline: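 Plasmodium falciparum NF54 ring-stage cultures (1% haematocrit, 2% parasitaemia) were incubated with compound at 2 or 20 µM for 72 h at 37 °C under 4% CO2, 3% O2 and 93% N2. Survival was read at 620 nm with the parasite lactate dehydrogenase assay. Results were reported as percent inhibition of asexual proliferation relative to controls.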

[3] = system: Plasmodium falciparum NF54 stage IV/V gametocytes; test: % inhibition of gametocyte viability (ATP bioluminescence); higher = more inhibition; details: 24 h
Outline: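 Stage IV/V NF54 gametocytes from density gradients (30,000 per well, 96-well plates) were incubated with compound at 1 or 5 µM for 24 h at 37 °C. A single run supplied percent inhibition of gametocyte viability, based on ATP measured with Promega BacTiter Glo and normalised to control wells.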

[4] = system: Plasmodium falciparum NF54 stage IV/V gametocytes; test: % inhibition of gametocyte viability (luciferase reporter); higher = more inhibition; details: 48 h
Outline: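 Stage IV/V gametocytes of the NF54-Pfs16-GFP-Luc line (2% gametocytaemia, 2% haematocrit) were exposed to compound at 1 or 5 µM. Incubation was 48 h at 37 °C, stationary and hypoxic. Luminescence was read on 30 µL lysate plus 30 µL Promega luciferin substrate on a GloMax-Multi+ reader with 10 s integration. Percent inhibition was normalised to DMSO and kill controls from a single run.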

| Structure (SMILES) | % viability of CHO cells (CHO; 2 µM) [%] | % viability of CHO cells (CHO; 20 µM) [%] | % inhibition of HepG2 viability (HepG2-A16-CD81) [%] | % inhibition of gametocyte viability ([1]; 1 µM) [%] | % inhibition of gametocyte viability ([1]; 5 µM) [%] | % inhibition of asexual blood stage proliferation ([2]; 2 µM) [%] | % inhibition of asexual blood stage proliferation ([2]; 20 µM) [%] | % inhibition of gametocyte viability ([3]; 1 µM) [%] | % inhibition of gametocyte viability ([3]; 5 µM) [%] | % inhibition of gametocyte viability ([4]; 1 µM) [%] | % inhibition of gametocyte viability ([4]; 5 µM) [%] |
| --- | --- | --- | --- | --- | --- | --- | --- | --- | --- | --- | --- |
| CCc1nc2ccc(Cl)cn2c1C(=O)NCc1ccc(N2CCC(c3ccc(OC(F)(F)F)cc3)CC2)cc1 | 91.1 | 113 | 7.13 | 22 | < 0 | 31.7 | 102 | < 0 | < 0 | 4.46 | < 0 |
| O=C(c1ccccc1)N1CCN(c2ccccc2NC(=O)C(Cl)(Cl)Cl)CC1 | 113 | 74.3 | 3.18 | < 0 | 5.75 | 50.4 | 118 | < 0 | < 0 | < 0 | < 0 |
| OB1OCc2c1ccc(Cl)c2F | 95.7 | 101 | -0.44 | 8.58 | < 0 | 0.633 | 36.7 | < 0 | < 0 | < 0 | < 0 |
| O[C@@](Cn1cnnn1)(c1ccc(F)cc1F)C(F)(F)c1ccc(-c2ccc(OCC(F)(F)F)cc2)cn1 | 92.3 | 95.9 | 13 | 1.61 | 22.4 | 7.2 | 82.5 | < 0 | 25.9 | < 0 | 3.57 |
| N#Cc1cc([N+](=O)[O-])ccc1Oc1ccccc1Cl | 104 | 84.9 | -4.08 | 55 | 53.9 | -2.85 | 84.9 | < 0 | < 0 | < 0 | < 0 |
| Fc1ccc(-n2cc(Cn3c(-c4cccc(F)c4)nc4ccccc43)nn2)cc1 | 86.4 | 78.7 | -1.61 | < 0 | 43.7 | 9.59 | 83.1 | < 0 | < 0 | < 0 | < 0 |
| NNC(=O)c1ccncc1 | 94.3 | 96.5 | 8.54 | < 0 | 4.24 | 40.1 | 71.2 | < 0 | < 0 | 17.1 | < 0 |
| O=C(Nc1ccc(Cl)c(C(F)(F)F)c1)C(CCCl)C(=O)Nc1ccc(Cl)c(C(F)(F)F)c1 | 84 | 93.6 | 5.66 | < 0 | < 0 | 19.9 | 27.7 | < 0 | < 0 | < 0 | < 0 |
| C=CCc1cc(Cc2cnc(N)nc2N)cc(OC)c1O | 89.2 | 105 | 7.8 | 12.8 | 29.7 | 29.1 | 76.8 | < 0 | < 0 | < 0 | < 0 |
| C[C@H](c1cccc2ccccc12)N(C)Cc1ccccc1 | 98.5 | 116 | 0.334 | 6.61 | 7.59 | 9.39 | 18.9 | < 0 | < 0 | < 0 | < 0 |
| O=S(=O)(NCB(O)O)c1cc2c(Cl)ccc(Cl)c2s1 | 91.2 | 59.2 | 30.9 | 22.6 | 27.1 | -17.5 | -8.49 | < 0 | < 0 | < 0 | < 0 |
| COc1cc(Cc2cc(N)nc(N)n2)cc(OC)c1OC | 107 | 103 | 4.91 | < 0 | < 0 | 43.4 | 50.8 | < 0 | < 0 | < 0 | < 0 |
| OCCC#Cc1nc(-c2ccc(F)cc2)c(-c2ccncc2)n1CCCc1ccccc1 | 107 | 83 | 5.38 | < 0 | 30.5 | 15.3 | 83 | 1.66 | 8.02 | 5.66 | 32.2 |
| Clc1cc(Cl)c2c(c1)CCc1ccccc1C2n1ccnc1 (stereo not given) | 100 | 76.3 | 26.4 | 64.7 | 76.1 | 94.1 | 89.5 | 25.2 | 75.4 | < 0 | 81.4 |
| O=c1oc2ccc(Br)cc2cc1CSc1ncc[nH]1 | 112 | 73.8 | 3.9 | 11.2 | 7.96 | -5.59 | 79 | 6.38 | 5.34 | 4.59 | < 0 |
| O=C(O)c1ccc(-n2nc(-c3ccccc3O)nc2-c2ccccc2O)cc1 | 85.7 | 106 | 3.21 | 8.04 | < 0 | -5.88 | -5.43 | < 0 | < 0 | < 0 | < 0 |
| O=C(Nc1[nH]c(=O)ncc1F)c1ccccc1 | 103 | 106 | 1.79 | 1.43 | 5.2 | 2.42 | 1.98 | < 0 | < 0 | < 0 | < 0 |
| Cc1cc(C)n(O)c(=O)c1 | 108 | 109 | -0.333 | < 0 | 3.7 | -9.1 | 4.56 | < 0 | 3.75 | < 0 | < 0 |
| CC[C@H]1OC(=O)[C@H](C)[C@@H](O[C@H]2C[C@@](C)(OC)[C@@H](O)[C@H](C)O2)[C@H](C)[C@@H](O[C@@H]2O[C@H](C)C[C@H](N(C)C)[C@H]2O)[C@](C)(O)C[C@@H](C)C(=O)[C@H](C)[C@@H](O)[C@]1(C)O | 90.8 | 55.1 | 3.5 | 21 | 21 | -1.14 | 14.1 | < 0 | < 0 | < 0 | < 0 |
| C[Si]1(C)CCN(Cc2cc(-c3ccc(Cl)cc3)n(-c3ccc(Cl)cc3)n2)CC1 | 108 | 71.6 | 5.65 | 28.8 | 68.7 | 57 | 59.2 | 3.88 | 81 | 3.92 | 31.2 |
